The panel holds about 83,000 compounds, 20% with a hit somewhere; the sample as a whole holds those more often.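 Step 1: grow cells in 96-well plates. Step 2: add test compound at a single concentration. Step 3: incubate 48 h. Step 4: record percent growth.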 The source made the active and inactive calls. The calls were made as follows: active = growth percent below 10; inactive = the rest.
What follows are molecules tested on MCF7 breast (assay: NCI-60 one-dose screen, 48 h (100 = growth as untreated, 0 = no growth, -100 = all killed)). Conditions: 10 µM unless noted.
With `CC(C)c1[nH]ncc1-c1nc2ccc3[nH]ncc3c2c2c1CCCC2` the growth was 20.4% (inactive). `Cc1cc(-c2nnc(/C=C/c3ccc4c(c3)OCO4)o2)n[nH]1` was tested, and the growth was 31.7% (inactive). `CCN(CC)CCCCCCCNc1cc(OC)cc2c(C)ccnc12` was tested, and the growth was 27.2% (inactive). In the case of `CCCc1n(Cc2ccc3ccccc3n2)cc[n+]1Cc1ccc2ccccc2n1`, the growth is reported as 15.3% (inactive). In the case of `COc1ccc(/C=C2\N=C(c3cccnc3)N(c3ccccc3)NC2=O)cc1`, the growth is reported as 91.5% (inactive). With `COc1ccc(Sc2[nH]c(C=O)c3ccccc23)cc1` the growth was 57.8% (inactive). With `COc1ccc(-n2nc(C(=O)NCC(=O)Nc3nc4cc(OC)ccc4s3)c3ccccc3c2=O)cc1` the growth was -6.52% (active). In the case of `CCCCN(CCCC)CCCN=c1nc2c(c(N)n1-c1ccccc1)c(=S)n(-c1ccccc1)c(=S)n2-c1ccccc1`, the growth is reported as -88.1% (active). In the case of `O=C(/C=C/c1ccccc1)C(Br)C(Br)c1ccccc1` (centres undefined), the growth is reported as -48.3% (active). In the case of `COc1ccc(Nc2ncccc2C(=O)NCc2cn(Cc3cc(OC)cc(OC)c3)nn2)cc1`, the growth is reported as 104% (inactive). With `CN(C)c1ccc(C(c2ccccc2)c2ccc(N(C)C)cc2)cc1` the growth was 90.3% (inactive). In the case of `COc1ccc(/C(=C\c2cc(OC)c(OC)c(OC)c2)C(=O)N2CCNCC2)cc1`, the growth is reported as 95.5% (inactive). For `CC(=O)c1ccc(Nc2nc(Cl)nc(Oc3c(Cl)cccc3Cl)n2)cc1`, the growth was 74.9% (inactive). `COc1cc2nccc(Oc3ccc(NC(=O)C4(C(=O)Nc5ccc(F)cc5)CC4)cc3)c2cc1Oc1ccc(N)cn1` was tested, and the growth was 9.52% (active). For `N#Cc1nc(-c2ccc(Cl)cc2)cc(-c2ccc(Nc3nc(N4CCCCC4)nc(N4CCCCC4)n3)cc2)c1N`, the growth was 99.6% (inactive). In the case of `Cc1ccccc1CNc1ncnc2[nH]ncc12`, the growth is reported as 104% (inactive). With `CN(C)CCOc1nc2c3ccncc3cc(-c3cccc(Cl)c3)c2c2cnccc12` the growth was 12.5% (inactive). With `Cc1ccc(C2CC(c3cccs3)=NN2c2ccc(S(N)(=O)=O)cc2)s1` (centres undefined) the growth was 77.3% (inactive). For `CN=C1C=C/C(=N/N=c2/ccn(O)cc2C)C=C1C`, the growth was 81% (inactive). For `Oc1[nH]c2ccccc2c1/C=c1/ccc2c(c1)N=C(c1ccc(C(F)(F)F)cc1)N=2`, the growth was 37% (inactive). In the case of `Clc1ccc(Nc2ncnc3c2sc2ncccc23)cc1`, the growth is reported as 19.5% (inactive). In the case of `Nc1nc(N)c2cc(Sc3ccc(Cl)cc3)ccc2n1`, the growth is reported as 19.7% (inactive). For `CCN(C(=O)Nc1cccc2ccccc12)c1ccccc1`, the growth was 97.8% (inactive). In the case of `CCN(CC)CCCC(C)Nc1cnc(C(=O)Nc2ccc(Cl)c3cccnc23)cn1` (centres undefined), the growth is reported as -2.14% (active). For `C/C(=N\NC(=S)Nc1ccccc1)c1ccccn1`, the growth was 18.7% (inactive). `C[C@]12CCc3nc(Nc4ccc(O)cc4)sc3C1=CC[C@@H]1[C@@H]2CC[C@]2(C)/C(=N/NC(N)=S)CC[C@@H]12` was tested, and the growth was -35% (active). In the case of `CC1(C)C(N(O)C(=O)Nc2ccc(Cl)cc2)N(c2ccc(Cl)cc2)C(=O)N1CC(=O)N/N=C/C=C/c1ccc([N+](=O)[O-])o1` (centres undefined), the growth is reported as 7.37% (active). For `COc1ccc(C(=O)c2c(N)nc3n2CCCC3)cc1OC`, the growth was 99% (inactive). In the case of `Fc1ccc2c(CN3CCO[C@H](COc4cccc(Cl)c4)C3)c[nH]c2c1`, the growth is reported as 20.3% (inactive). For `CC(=O)c1c(C)nc(-c2cc(C)cc(Cl)c2)nc1-c1cccc(Oc2ccccc2)c1`, the growth was 43.5% (inactive). For `FC(F)(F)c1ccc(/C=N/Nc2nnc3n2N=C(c2ccc(Cl)cc2)CS3)cc1`, the growth was 61.2% (inactive). `O=C1/C(=C\c2cccn2C(=O)c2ccccc2)c2ccccc2N1c1c(Cl)cccc1Cl` was tested, and the growth was 29.8% (inactive). With `Cc1ccc(S(=O)(=O)NC(CCC(=O)Nc2ccc(Cl)cc2)C(=O)Nc2ccc(Cl)cc2)cc1` (centres undefined) the growth was 30% (inactive). In the case of `CNC(=O)c1cc(Oc2ccc(NC(=O)c3nc(S(C)(=O)=O)n(C)c3-c3ccc(F)cc3)cc2)ccn1`, the growth is reported as 79% (inactive). `Nc1c(C(=O)c2ccc(Br)cc2)sc2nc3c(cc12)CCCC3` was tested, and the growth was 88.4% (inactive). For `CCCCn1cnc(-c2cc(-c3ccccc3)cc(C(F)(F)F)c2)n1`, the growth was 99.6% (inactive). In the case of `COCCCNCC(=O)Nc1c(C)cccc1C`, the growth is reported as 114% (inactive). For `COc1ccc(/C(=C\c2ccc3c(c2)OCO3)C(=O)Nc2nc3ccccc3s2)cc1`, the growth was 107% (inactive). In the case of `COc1ccc2[nH]c(O)c(/C=c3/ccc4c(c3)N=C(c3ccc(C(F)(F)F)cc3)N=4)c2c1`, the growth is reported as 45.1% (inactive).

Source: PubChem BioAssay (NCI)
